High-throughput results as filed in PubChem BioAssay.
This is a sample that favours compounds with a hit; in the whole collection about 2.8% have one here.
SIRT5 block = blocks human SIRT5 desuccinylation of peptide | Purified SirT5, succinyl-peptide AMC, trypsin-coupled fluorescence | inhibition, % at 15 µM | actives 1.1% (n = 330,000); in the data active means inhibition above about 15%
CDK5 p35 inh = blocks human CDK5/p35 kinase activity | Recombinant CDK5/p35, ADP-Glo luminescence, 60 min | actives 0.01% (n = 330,000) | AID 488839 | inhibition, % at 10 µM;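 active means highest replicate inhibition of at least 50% and at least 75% of replicates reaching 50%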;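 further: plate controls were DMSO neutral control for no effect and GW8510 at 10 µM for full effect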
Target sequence (Q00535 whole entry, looked up): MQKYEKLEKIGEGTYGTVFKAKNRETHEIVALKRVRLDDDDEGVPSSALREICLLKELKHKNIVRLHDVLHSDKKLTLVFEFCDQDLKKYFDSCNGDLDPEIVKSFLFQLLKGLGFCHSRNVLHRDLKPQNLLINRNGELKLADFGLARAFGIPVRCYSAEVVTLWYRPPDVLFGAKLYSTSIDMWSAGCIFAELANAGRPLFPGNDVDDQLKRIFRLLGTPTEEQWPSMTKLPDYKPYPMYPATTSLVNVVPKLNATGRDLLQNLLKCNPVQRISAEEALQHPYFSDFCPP
Target sequence (Q15078 whole entry, looked up): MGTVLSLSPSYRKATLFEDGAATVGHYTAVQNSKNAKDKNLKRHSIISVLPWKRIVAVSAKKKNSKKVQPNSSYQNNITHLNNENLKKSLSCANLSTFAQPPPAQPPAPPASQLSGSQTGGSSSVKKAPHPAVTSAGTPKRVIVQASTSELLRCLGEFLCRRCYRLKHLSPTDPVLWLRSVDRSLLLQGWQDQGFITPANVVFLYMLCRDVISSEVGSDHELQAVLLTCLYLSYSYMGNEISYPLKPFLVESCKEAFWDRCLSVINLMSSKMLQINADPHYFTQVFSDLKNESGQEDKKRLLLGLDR
PglD DTNB = PglD (C. jejuni) enzyme inhibition; purified PglD enzyme, DTNB colorimetric CoA detection; actives 0.098% (n = 360,000); inhibition, % at 12.5 µM; in the data active means inhibition above about 16%, passing the limit was not always enough
FGF22 binding = shifts melting point of recombinant human FGF22; Q9HCT0; recombinant FGF22 thermal shift, SYPRO orange fluorescence; percent of sucrose octasulfate shift, DMSO zero; activity (Tm shift, normalised), % at 9.99 µM; actives 1.5% (n = 340,000); AID 651658;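 active means mean Tm shift, scaled 0 neutral to 100 positive control, at about 1.3% or above, every replicate too, limit read from the data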
PvdQ inh = blocks Pseudomonas aeruginosa PvdQ acylase activity; inhibition, % at 10 µM; purified PvdQ acylase, fluorescence plate reader; actives 0.063% (n = 340,000); AID 488965; in the data active means inhibition above about 30%, passing the limit was not always enough;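 further: 0% = vehicle neutral wells and 100% = reference inhibitor wells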
dFosB act = mouse delta FosB homodimer activation. P13346. purified delta FosB, TAMRA-CDK5 oligo fluorescence polarization; percent of positive-control signal above neutral wells. activation, % at 25 µM. actives 0.99% (n = 340,000);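 active means mean activation above about 17%, with every replicate also reaching it, limit read from the data, passing the limit was not always enough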
* = called active by the depositor; ? = inconclusive; . = no result given.

SMILES	SIRT5 block	CDK5 p35 inh	PglD DTNB	FGF22 binding	PvdQ inh	dFosB act
CN(C)CCCNC(=O)C[C@H]1CC[C@H]2[C@@H](COC[C@@H](O)CN2CC2CC2)O1	-3.6	.	2.6	.	.	.
Cc1nn(C)c(C)c1/C=C/C(=O)O	4.9	-2.6	12.6	43.0*	-2.6	5.4
CCN1[C@@H]2c3ccc(-c4cccc(F)c4)c(=O)n3C[C@@H]2[C@@H](CO)[C@@H]1C(=O)N[C@H](C)c1ccccc1	26.6*	.	0.9	.	.	.
CCCNC(=O)[C@H]1[C@H](CO)[C@H]2Cn3c(ccc(-c4ccccc4)c3=O)[C@@H]1N2C(=O)C1CC1	-32.2	.	1.0	0.1	.	.
C[C@@H]1CN([C@@H](C)CO)C(=O)Cc2cc(NC(=O)C3CCCCC3)ccc2O[C@H]1CN(C)C(=O)NC1CCCCC1	-1.2	.	4.3	0.0	.	.
CCCC#Cc1ccc2c(c1)O[C@H](CN(C)C(=O)Nc1ccc(OC)cc1)[C@@H](C)CN([C@@H](C)CO)S2(=O)=O	17.9*	.	2.9	-0.6	.	.
O=C(C[C@H]1C=C[C@@H](NC(=O)c2cccnc2)[C@@H](CO)O1)NCc1ccc(Cl)c(Cl)c1	0.8	.	19.1	0.0	.	.
Cc1ccc(NC(=O)COc2cccc(/C=C3\SC(=S)N(CCC(=O)O)C3=O)c2)cc1Cl	26.8*	1.2	.	0.4	0.6	-8.9
CC(=O)c1ccccc1NC(=O)COC(=O)c1ccccc1NC(=O)c1ccccc1	10.7	-0.7	.	16.5*	-9.5	-22.8
CC(=O)NCCNC(=O)C1CCC(CNc2nc(=S)[nH]c3ccccc23)CC1 (stereo not drawn)	-1.5	-1.5	1.2	0.1	7.0	-0.7
COCC(=O)N1C[C@H](C)[C@H](OC)CN(C)C(=O)c2cc(NS(C)(=O)=O)ccc2OC[C@H]1C	-4.9	.	1.5	0.1	.	.
C[C@H](O)C#Cc1ccc2c(c1)O[C@H](CN(C)Cc1ccc(-c3ccccc3)cc1)[C@H](C)CN([C@H](C)CO)S2(=O)=O	31.8*	.	2.4	-0.1	.	.
COc1ccc(NC(=O)Nc2ccc3c(c2)C(=O)N([C@H](C)CO)C[C@H](C)[C@@H](CN(C)S(=O)(=O)c2cccs2)OCCCC[C@@H](C)O3)cc1	19.2*	.	2.2	-0.6	.	.
CCOc1ccc(-n2c(SCC(=O)Nc3ccc(CC)cc3)nc3n[nH]c(C)c3c2=N)cc1	0.5	-0.9	.	42.5	-15.9	?
CNC(=O)C[C@@H]1CC[C@H]2[C@@H](COc3ccc(NC(=O)C4CCCCC4)cc3C(=O)N2C)O1	-5.1	.	-4.4	0.0	.	.
CC1=C(C(=O)N(C(C)C)C(C)C)CC(CC(=O)NCCN2CCOCC2)C(=O)N1CCCN1CCCC1=O (stereo not drawn)	16.3*	.	-5.9	-0.3	.	.
CC(C)NC(=O)Nc1ccc2c(c1)C(=O)N([C@@H](C)CO)C[C@@H](C)[C@H](CN(C)Cc1ccncc1)O2	0.2	.	-5.4	0.0	.	.
O=C(C[C@H]1CC[C@H]2[C@@H](COC[C@@H](O)CN2Cc2ccc(Oc3ccccc3)cc2)O1)N1CCc2ccccc2C1	1.0	.	-3.2	-0.1	.	.
COC(=O)c1ccc(-c2nc3ccccc3[nH]2)cc1	.	6.2	0.6	.	40.2*	-13.1
CC(C)(C)c1cnnn1-c1ccc(/C=N/Nc2ccc([N+](=O)[O-])cc2)cc1	1.8	0.0	-5.6	43.0*	5.8	1.5
C=CCOc1cccc(C(=O)/C=C2/C(=O)Nc3ccccc32)c1	-1.0	1.1	-1.8	0.2	-5.7	-2.1
C[C@@H]1CN([C@H](C)CO)C(=O)Cc2cc(NC(=O)C3CC3)ccc2O[C@H]1CN(C)Cc1ccccc1	-6.6	.	-0.3	-0.1	.	.
Cc1cc(C)nc(SCCn2c(N3CC(C)OC(C)C3)nc3c2c(=O)n(C)c(=O)n3C)n1 (stereo not drawn)	-3.7	1.4	.	44.2*	-7.8	-3.9
C[C@@H]1CN([C@H](C)CO)S(=O)(=O)c2ccc(C#CC(C)(C)O)cc2O[C@@H]1CN(C)Cc1ccc(-c2ccccc2)cc1	20.4*	.	-0.6	-0.6	.	.
O=S(=O)(Nc1cccc(S(=O)(=O)N2CCOCC2)c1)c1ccc(Cl)s1	-2.8	-0.7	-7.2	43.1*	1.6	-1.4
O=C(NCc1ccc(Cl)cc1)c1cc([N+](=O)[O-])ccc1Cl	-1.4	-0.3	.	43.0*	7.5	0.3
CO[C@H]1CN(C)C(=O)c2cc(NC(=O)CC(F)(F)F)ccc2OC[C@H](C)N(C(=O)c2ccccc2F)C[C@@H]1C	2.5	.	.	0.4	.	.
CCC1CN(C(=O)N2CCC(C(=O)NCc3ccccc3C)CC2)c2ccccc2O1 (stereo not drawn)	-3.9	-0.1	-3.7	-0.1	-16.5	-5.3
CCNC(=O)C[C@@H]1CC[C@@H]2[C@H](COc3ccc(NC(=O)NC(C)C)cc3C(=O)N2C)O1	-1.1	.	-1.7	0.0	.	.
COc1ccccc1-c1ccc2c(c1)O[C@@H](CN(C)S(=O)(=O)c1ccc(C)cc1)[C@H](C)CN([C@H](C)CO)S2(=O)=O	1.0	.	1.3	-0.1	.	.
